Source: PubChem (several laboratories)
SENP7 inh: inhibitors of human SENP7 protease. Q9BQF6. recombinant SENP7, Z-RLRGG-aminoluciferin luminescence, 40 min. inhibition, % at 5 µM. 1.5% of 330,000 active. AID 434973;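 active means inhibition above about 50% at the single test dose, limit read from the data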
SENP8 block-1: SENP8 (human) protease inhibition; Q96LD8; recombinant SENP8, Nedd8 substrate fluorescence; inhibition, % at 20 µM; 0.64% of 360,000 active; AID 602440; in the data active means inhibition mostly above about 40%, no sharp cut-off; inactive means mostly below about 27%
SENP6 block: SENP6 protease inhibition; Recombinant SENP6 catalytic domain, aminoluciferin luminescence; Q9GZR1; inhibition, % at 10 µM; AID 2599; 1.8% of 330,000 active;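 active means inhibition above about 50% at the single tested dose, limit read from the data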
Target sequence (Q9GZR1 628-1112 limits assumed): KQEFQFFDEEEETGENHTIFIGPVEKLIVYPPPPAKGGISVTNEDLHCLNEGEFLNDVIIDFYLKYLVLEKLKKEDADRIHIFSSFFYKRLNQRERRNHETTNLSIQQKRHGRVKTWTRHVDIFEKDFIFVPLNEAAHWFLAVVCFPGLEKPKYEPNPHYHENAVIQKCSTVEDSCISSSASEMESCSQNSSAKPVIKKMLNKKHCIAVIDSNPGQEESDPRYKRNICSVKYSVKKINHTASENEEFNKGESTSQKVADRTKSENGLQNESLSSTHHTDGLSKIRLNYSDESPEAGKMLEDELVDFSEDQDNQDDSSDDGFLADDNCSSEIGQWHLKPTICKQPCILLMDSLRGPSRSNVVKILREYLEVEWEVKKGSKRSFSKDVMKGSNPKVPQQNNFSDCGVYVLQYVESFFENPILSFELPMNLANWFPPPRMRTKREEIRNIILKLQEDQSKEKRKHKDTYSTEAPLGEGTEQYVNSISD
Platelet DG rel: platelet dense granule release activity. human platelet-rich plasma, SFLLRN dense granule ATP release, luminescence. inhibition, %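 (compounds screened at 7.5 µM in platelet-rich plasma)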. 0.22% of 300,000 active;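 active means mean replicate score, as percent of positive control, at or above 50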
SENP8 block-2: blocks the human protease SENP8; AID 2540; Q96LD8; 1.2% of 330,000 active; purified SENP8, Z-RLRGG-aminoluciferin cleavage, luminescence; inhibition, % at 10 µM; in the data active means inhibition above about 50%
Numbers stand for hits; . = inactive; / = no result given. In the library only some 2.4% were active in any assay of this set; here they are far more common.

SMILES	SENP7 inh	SENP8 block-1	SENP6 block	Platelet DG rel	SENP8 block-2
O=C1c2ccccc2C(=O)c2c(/C=C/N3CCCCC3)ccnc21	/	64	/	/	/
c1cncc(-c2nc(-c3cccs3)cs2)c1	.	.	.	.	.
CCOC(=O)C1CCN(C2=C(NS(=O)(=O)c3ccc(Cl)cc3)C(=O)c3ccccc3C2=O)CC1	.	49	.	.	.
Cc1ccc(C2=NN(C(=O)CN3CCN(C4CCS(=O)(=O)C4)CC3)C(c3ccco3)C2)cc1 (configuration not stated)	.	.	.	/	.
Cc1ccc(C)c(-c2nc3ccc(N)cc3[nH]2)c1	.	.	.	.	.
CCOc1ccccc1OCCC(=O)OCC(=O)Nc1c(C)cc(C)cc1C	.	.	.	.	.
O=C(COc1ccccc1)NNc1nc2c(F)cc(F)cc2s1	.	.	.	.	.
Cn1c(=N)n(CC(=O)c2ccc(Br)cc2)c2ccccc21	.	.	.	.	.
COc1cc(/C=C(\C#N)c2nc(-c3cc4ccccc4oc3=O)cs2)ccc1O	.	.	.	.	.
CCC(=O)Nc1ccc2nc(C3CC3)n(Cc3ccc(C(C)(C)C)cc3)c(=O)c2c1	91	.	86	.	71
Nc1ccc(Oc2ncccn2)cc1	.	82	.	.	.
COC(=O)CC1OCC=C2CN3CCC45C6=CC(=O)C(=O)C([N+](=O)[O-])=C6NC4C1C2CC35 (configuration not stated)	/	110	/	/	/
O=C1c2ccccc2C(=O)c2c1cccc2N1CCOCC1	.	43	.	.	.
Cc1nn(-c2ccc(Cl)cc2)c(Cl)c1/C=N/NC(=O)c1ccc(NS(=O)(=O)c2cccs2)cc1	.	.	.	.	.
O=[N+]([O-])c1ccc2nc(-c3cccnc3)[nH]c2c1	.	.	.	.	.
Cc1ccc(/C=C/C(=O)O)cc1S(=O)(=O)N1CCCCC1	.	.	.	65	.
O=C(NNC(=O)c1ccccc1Cl)c1ccc2c(c1)OCCO2	.	.	.	/	.
CCCCOc1ncnc2c1[nH]c1ccc(C)cc12	51	.	.	.	.
O=C(NCCc1nnc2ccc(SCC(=O)N3CCCC3)nn12)c1ccccc1	.	.	.	.	.
N#C/C=C1/NC(=O)c2ccccc2S1	.	44.3	.	.	.
CCCOc1ncnc2c1[nH]c1ccc(OC)cc12	81	.	77	.	63
CCOc1ccc(NC(=O)c2ccc(CN3CCc4ccccc4C3)cc2)cc1	.	.	.	.	.
C=C[C@@]1(C)CC(=O)[C@]2(O)[C@@]3(C)[C@@H](O)CCC(C)(C)[C@@H]3[C@H](O)[C@H](OC(C)=O)[C@@]2(C)O1	.	.	.	90	.
O=C1C(N2CCOCC2)=C(n2nnc3ccccc32)C(=O)c2ccccc21	.	76	76	.	74
Cc1ccc(-c2nnc(/C=C/c3ccccc3)o2)cc1	.	.	75.5	.	.
SMILES	SENP7 inh	SENP8 block-1	SENP6 block	Platelet DG rel	SENP8 block-2
Nc1cc(N)c(OCC(F)(F)F)cc1OCC(F)(F)F	.	85	.	.	.
Cc1ccc(CCNC(=O)c2cc(-c3ccncc3)nc3ccc(S(=O)(=O)N4CCOCC4)cc23)cc1	.	.	.	.	.
CC(=O)c1cccc(NC(=O)c2ccc(OC3CSC3)cc2)c1	.	.	.	.	.
O=C(N/N=C/c1ccc(N2CCOCC2)cc1)c1ccc(NS(=O)(=O)c2cccs2)cc1	.	.	.	.	.
Cc1ccc(C(=O)Nc2ccccc2N2CCCC2)cc1	.	.	.	.	.
S=c1nc(-c2ccc(Br)cc2)oc2c1CCCC2	.	.	.	.	.
CCc1ccc(C(=O)COC(=O)c2ccccc2OC)cc1	91	.	89	.	82
O=C1CC(Sc2ncccc2C(=O)O)C(=O)N1 (configuration not stated)	.	.	.	.	.
CCC(=O)NC1=C(Cl)C(=O)C(NC(=O)CC)=C(Cl)C1=O	.	50	.	/	.
C=CCn1c(C)cc(C2=NNC(=NC(C)(C)C)SC2)c1C	.	.	82.8	.	51.0
CCOc1ccccc1C(=O)Nc1nnc(SCC(=O)N2CCCC2)s1	/	.	/	/	/
Cn1cccc1/C=C1\SC(=S)N(Nc2ccccc2)C1=O	.	42.7	.	.	.
CCOc1ccc(C(=O)Nc2cccc(C(C)=O)c2)cc1[N+](=O)[O-]	.	.	.	.	.
Cc1ccc(NN2C(=O)C=C(c3ccc(Cl)cc3)C2=O)cc1	.	.	.	57	.
O=C(O)c1cccc(NC(=O)c2ccc3c(c2)C(=O)N(Cc2ccco2)C3=O)c1	88	.	89	.	84
CC1(c2ccccc2)NC(=O)N(CC(=O)Nc2ccc3c(c2)CCC3)C1=O (configuration not stated)	.	.	.	/	.
Cc1ccc(C)c(OCc2cc(C(=O)N3CCN(c4ccccc4C)CC3C)no2)c1 (configuration not stated)	.	.	.	.	.
O=C(CNc1cccc(S(=O)(=O)N2CCCC2)c1)Nc1ccc(F)cc1F	.	.	.	.	.
CCOC(=O)N1CCN(C2=C(NS(=O)(=O)c3ccc(NC(C)=O)cc3)C(=O)c3ccccc3C2=O)CC1	.	73	.	.	.
CC(C)Cn1c(O)c(/C=C2\C=NN=C2c2ccccc2)sc1=S	.	40.4	.	.	.
Cc1ccc(S(=O)(=O)N(C)C)cc1NC(=S)Nc1cccc2ccccc12	56.5	.	90.4	.	84.1
CN1C(=O)/C(=C/c2ccc(-c3ccccc3[N+](=O)[O-])o2)SC1=Nc1ccc(Cl)c(C(=O)O)c1	/	42	/	.	/
O=C1CCC(c2ccccc2)N1c1ccccc1 (configuration not stated)	/	.	/	/	/
COc1ccc(C(=O)OCc2ccccc2C#N)cc1S(=O)(=O)N1CCOCC1	/	.	/	/	/
CC(=O)N1CCN(c2c(F)c(F)c(C(F)(F)F)c(F)c2F)CC1	/	.	/	.	/
SMILES	SENP7 inh	SENP8 block-1	SENP6 block	Platelet DG rel	SENP8 block-2
COC(=O)/C(N=Nc1cccc(C(F)(F)F)c1)=C(\C)O	.	49	.	.	.
CC(C)NOC(=O)c1ccc(Cl)cc1	.	.	.	.	.
COC(=O)C1(C(F)(F)F)N=C2Sc3ccccc3N2C(N2CCOCC2)=N1 (configuration not stated)	.	.	.	104.9	.
CCOc1ccc(NC(=O)c2cc3ccccc3cc2O)cc1	68	.	.	.	.
Cc1nonc1C(=O)N/N=C/c1ccc(O)c(O)c1	99	.	97	67	96
COc1cc(NC(=S)N2CCCC(CO)C2)c(OC)cc1Cl (configuration not stated)	.	.	.	.	.
CC(Sc1nnc(C2CC2)n1C1CC1)C(=O)Nc1ccccc1C#N (configuration not stated)	.	.	.	/	.
COC(=O)c1sccc1NC(=O)c1cc2c(s1)CCCC2	56	.	.	.	.
Cc1ccc(S(=O)(=O)N2CCC(C(=O)Nc3nnc(C)s3)CC2)cc1	.	.	.	.	.
CC(C)c1ccc(/C=C/c2ccc(=O)n(C)n2)cc1	84	.	84	.	69
COc1ccc(CCNC(=O)c2ccc(S(=O)(=O)N3CCCCC3)cc2)cc1	.	.	.	/	.
CCC(C)NC(=O)C1CCN(S(=O)(=O)N2CCCC2)CC1 (configuration not stated)	.	.	.	.	.
N/C(=N\N=C\c1ccc(O)c(O)c1)c1nonc1N	99	.	99	105	96
CCCOc1ccc(-c2c(C(=O)N/N=C/c3cccnc3)nnn2-c2nonc2N)cc1	.	.	.	.	.
